High-throughput results as filed in PubChem.
D1 agonist = activates the human D1 dopamine receptor | HEK293 T-REx D1 cells, calcium flux, agonist mode | activation, % at 2 µM | 360,000 compounds, 1% hits; further: 0% is about no effect
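Tetracycline-induced HEK293 TREx D1 cells, force-coupled to calcium signalling, were dye-loaded with a no-wash calcium kit. Compound was pin-added after a 10 s baseline. Fluorescence was read kinetically at 1 cycle/s for 180 s, with calcium rises flagged as agonism.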
D1 antagonist = antagonists of human D1 dopamine receptor; P21728; HEK293 TREx D1 cells, calcium flux, dopamine EC80; hits give low values; activity change, negative = inhibition, % at 10 µM; 360,000 compounds, 3.2% hits; AID 504652; in the data active means activity change below about -30%; further: on the % scale 0 is the no-effect control and ±100 the full control effect
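Tetracycline-induced HEK293 Trex D1 cells, force-coupled to calcium, dye-loaded; compounds added and read 180 s, then EC80 dopamine added and calcium flux tracked kinetically another 180 s.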
TRHR ag = activates the human TRH receptor. TRHR cells, calcium flux fluo-8, FDSS agonist mode. activation, % at 2 µM. 360,000 compounds, 0.18% hits. AID 493084; further: 0% is about no effect
Target sequence (P34981 whole entry, looked up): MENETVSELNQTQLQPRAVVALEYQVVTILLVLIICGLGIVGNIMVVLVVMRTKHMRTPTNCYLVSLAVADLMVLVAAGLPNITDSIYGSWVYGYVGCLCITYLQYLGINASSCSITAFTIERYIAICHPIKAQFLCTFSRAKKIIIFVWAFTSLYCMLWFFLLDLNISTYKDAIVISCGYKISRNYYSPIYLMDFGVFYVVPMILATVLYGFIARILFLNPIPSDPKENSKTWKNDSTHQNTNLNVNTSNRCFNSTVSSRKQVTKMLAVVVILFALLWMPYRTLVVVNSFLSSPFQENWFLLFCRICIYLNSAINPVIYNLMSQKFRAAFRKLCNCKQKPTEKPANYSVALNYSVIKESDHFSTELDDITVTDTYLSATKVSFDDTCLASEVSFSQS
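Agonist-mode FDSS calcium read (Ex 480/Em 530, 1 s cycles) in 1536-well TRHR cells with fluo-8 dye, after 10-cycle baseline and 23 nL compound addition; TRH at EC20 (10 nM final) added afterwards for the enhancer phase.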
D1 PAM = human D1 dopamine receptor positive modulation. P21728. HEK293 TREx D1 cells, calcium flux, dopamine EC20 potentiation. potentiation, % at 10 µM. 360,000 compounds, 0.036% hits. AID 504651; in the data active means potentiation above about 30%; further: 0% is about no effect
TRHR PAM = TRH receptor (human) allosteric enhancement | enhancement, % at 2 µM | 360,000 compounds, 0.66% hits | P34981 | TRHR cells, fluo-8 calcium fluorescence, EC20 TRH enhancement | AID 493056; in the data active means enhancement above about 30%; further: 0% is about no effect
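Enhancer read-out: after compound pinning and an initial kinetic agonist-mode read, an EC20 of TRH (10 nM final) was injected and fluo-8 calcium signal (Ex 480/Em 530) followed at 1 s/cycle for 100 cycles in TRHR-expressing cells.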
Numbers without * were called inactive; . = no result given. Compounds with a hit are over-represented: about 4.7% of the library has one in this group of screens. Unless noted, no stated cut-off is given here; in the data, active means activation above about 30%; inactive means the rest.

SMILES	D1 agonist	D1 antagonist	TRHR ag	D1 PAM	TRHR PAM
Cc1cc(C(=O)OCC(=O)NCc2cccs2)c2ccccc2n1	8	-31*	0	-1	0
CC(C)c1c(C(=O)N/N=C/c2ccsc2)nnn1-c1nonc1N	39*	28	2	19	18
O=C1CC(c2ccc(F)cc2)c2c(c3ccccc3[nH]c2=O)O1 (configuration not stated)	0	21	0	-5	0
CCC(=O)Oc1ccc2ccccc2c1CNC(=O)c1ccccc1	2	-40*	-2	5	6
CC(=O)c1ccc(N2CCN(C(=O)CCS(=O)(=O)c3ccc4c(c3)oc(=O)n4C)CC2)cc1	2	7	0	-1	-7
O=C(Oc1cc(-c2ccccc2)no1)c1cccc(C(F)(F)F)c1	4	-5	1	-3	-3
CC(=O)c1c(C)[nH]c(C(=O)Nc2ccc(F)cc2F)c1C	2	-15	-1	-4	36*
COc1ccc(C(=O)Nc2ccc(NC(=O)CSc3nnc(-c4ccncc4)n3C)cc2)cc1	3	8	1	0	3
CCC(C)NC(=O)C(=O)Nc1c2c(nn1-c1ccccc1)CS(=O)(=O)C2 (configuration not stated)	-4	.	-1	-2	11
c1cncc(-c2nc(NCc3ccc4c(c3)OCO4)c3ccccc3n2)c1	3	-5	2	-2	32*
c1ccc(-c2ccccc2OCCCCN2CCCCC2)cc1	9	-8	-1	-6	-1
Cc1ccc(NC(=O)c2cccc(N3CCCS3(=O)=O)c2)cc1C	1	-5	0	-4	10
CCCCN(C)CCNC(=O)c1cc(=O)[nH]c2ccc(S(=O)(=O)N3CCCCCC3)cc12	-2	-24	0	-1	3
CCCOc1cccc(C(=O)N(Cc2sccc2C)C2CCS(=O)(=O)C2)c1 (configuration not stated)	1	6	0	-3	-4
C[C@H](NC(=O)N1CCn2c1nc1ccccc12)C(=O)NC1CC1	-2	-85*	0	-3	-23
CC(=O)Nc1ccc(NC(=O)C2CCCN2S(=O)(=O)c2cccc3nsnc23)cc1 (configuration not stated)	-1	5	0	-1	10
Cc1ccc([N+](=O)[O-])cc1N	7	5	-1	-4	-3
CCN1CCN(c2ccc(NC(=O)CCc3c(C)nc4c(-c5ccc(F)cc5)c(C)nn4c3C)cc2)CC1	6	-79*	0	-14	8
CC(C)c1ccc(Nc2c(-c3ccccn3)nc3ccccn23)cc1	4	-34*	0	0	-6
CC(=O)Nc1ccc(S(=O)(=O)N2CCC(c3nnc(-c4ccc(C)cc4)o3)CC2)cc1	2	-33*	0	-13	1
CC(CCc1ccccc1)NC(=O)/C=C/c1ccc(Cl)cc1 (configuration not stated)	9	-86*	1	-4	-3
COc1cc(-c2noc(CCC(=O)Nc3cc(C)ccc3C)n2)cc(OC)c1OC	0	-10	0	1	-9
O=C(NCCC1=CCCCC1)c1ccc(Br)o1	0	6	0	-7	-4
COc1ccc(CCNC(=O)c2cnn(-c3ccc(F)cc3)c2C2CCN(C(=O)OC(C)(C)C)CC2)c(OC)c1	1	-1	-1	-1	11
Cc1cc2nc(/C(C#N)=C\c3ccc(-c4ccccc4C(=O)O)o3)[nH]c2cc1C	82*	-9	39*	-4	1
SMILES	D1 agonist	D1 antagonist	TRHR ag	D1 PAM	TRHR PAM
CN(CC(=O)Nc1ccc(Cl)c(C(F)(F)F)c1)C(=O)c1ccc(OCC2CCCO2)cc1 (configuration not stated)	3	-49*	2	-20	5
CCOc1ccc(S(=O)(=O)Nc2ccc3c(c2)N(C(C)=O)CCC3)cc1	7	-32*	1	-1	-6
CSc1ccc(S(=O)(=O)NC(C)c2ccccc2)cc1 (configuration not stated)	-1	-14	0	4	-3
COc1c(Cl)cc(Cl)cc1C(=O)Nc1ccc(CN2CCCCC2)cc1	31*	0	-2	0	10
O=C(CN1C(=O)c2ccccc2S1(=O)=O)N1CCOCC1	2	-34*	0	1	7
CC(=O)N(C1=C(Cl)C(=O)c2ccccc2C1=O)C1CCCCC1	1	-35*	1	-15	-10
Cc1cc(Cl)ccc1OCc1cc(=O)n2c3c(sc2n1)CCCC3	3	-31*	0	1	-5
O=C(c1ccco1)N1CCN(CC(O)COc2ccc3oc4ccccc4c3c2)CC1 (configuration not stated)	23	-35*	1	-9	-5
O=C(Nc1nc2ccccc2n1CCN1CCCC1)C1CCCCC1	0	-30*	-1	-2	-1
Cc1ccc(-n2nc(C)c3c(C)cc(=O)n(CC(=O)NC(C)c4ccccc4)c32)cc1 (configuration not stated)	0	9	0	-5	-3
Cc1ccc(CN(C(=O)COc2ccc(Cl)c(C)c2)C2CCS(=O)(=O)C2)o1 (configuration not stated)	14	-4	2	-1	-15
CCC1CN(C(=O)N2CCC(C(=O)N3CCN(c4ccccc4)CC3)CC2)c2ccccc2O1 (configuration not stated)	1	-2	0	-1	11
COc1ccc(NS(=O)(=O)c2cccc(C(=O)OCC(=O)Nc3cc(C)on3)c2)cc1	9	-15	0	-2	8
Cc1cc(Cl)ccc1NS(=O)(=O)c1cc2[nH]c(=O)c(=O)[nH]c2cc1C	-1	-10	0	2	3
COc1cccc(C(c2sc3nc(-c4ccco4)nn3c2O)N2CCC(C)CC2)c1 (configuration not stated)	-1	.	0	-2	-3
CCc1ccccc1NC(=O)Nc1ccc2snnc2c1	33*	-19	2	-4	1
COc1ccc(-c2nnn(CCC(=O)O)n2)cc1	1	.	1	-2	-6
CN(C(=O)c1ccc(S(=O)(=O)N2CCCC2)cc1)C1CCCCC1	3	4	1	-4	-4
COc1cc(CNC2CCCC2)cc(Cl)c1OCc1ccccc1Cl	25	8	0	10	-9
CNC(=O)C1CC(=O)N(CCc2ccc(OC)cc2)C(=Nc2ccc(OC)cc2)S1 (configuration not stated)	0	-3	0	-13	0
O=C(CN1C2=NCCCN2c2ccccc21)c1cccc(Br)c1	38*	1	-1	-8	11
